From PubChem BioAssay come the findings set out here.

The nature of experiment [1]: small molecules captured by biotinylated probe aFSTL3 – biochemical, small-molecule microarray, fluorescence 635/667, stem cell growth factor project, primary screen (AID 1064).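 Further: measures binding of the biotinylated anti-FSTL3 antibody to printed compounds.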 The settings on record: higher = more signal.
A short description of experiment [2]: binders from COS7 lysate, DM2A8 probe, primary screen, torsin A project, cell lysate, small-molecule microarray, fluorescence 635/667 (AID 1065). The settings on record: higher = more signal, COS7 lysate expressing mutant human TOR1A.
Experiment [3] is described as follows: small molecules captured by biotinylated probe aFGF2 – biochemical, small-molecule microarray, fluorescence 635/667, stem cell growth factor project, primary screen (AID 1067).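 Further: measures binding of biotinylated aFGF2 protein to printed compounds on slides; z-score merges feature fluorescence and signal-to-noise across triplicate slides.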 The settings on record: higher = more signal.
The nature of experiment [4]: small molecules captured by biotinylated probe aFGF10 – biochemical, small-molecule microarray, fluorescence 635/667, stem cell growth factor project, primary screen (AID 1071).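 Further: score merges 667 nm spot intensity and signal to noise from triplicate slides.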 The settings on record: higher = more signal.
The target in experiment [5] is Neurogenic locus notch homolog protein 2 (Homo sapiens) (UniProt Q04721). Kind of experiment: small molecules binding Notch2 protein – biochemical, small-molecule microarray, 635 nm fluorescence, stem cell growth factors, primary screen (AID 1073). The settings on record: higher = more signal.
Chain of Neurogenic locus notch homolog protein 2 (Homo sapiens) (Q04721 whole entry, looked up, canonical isoform): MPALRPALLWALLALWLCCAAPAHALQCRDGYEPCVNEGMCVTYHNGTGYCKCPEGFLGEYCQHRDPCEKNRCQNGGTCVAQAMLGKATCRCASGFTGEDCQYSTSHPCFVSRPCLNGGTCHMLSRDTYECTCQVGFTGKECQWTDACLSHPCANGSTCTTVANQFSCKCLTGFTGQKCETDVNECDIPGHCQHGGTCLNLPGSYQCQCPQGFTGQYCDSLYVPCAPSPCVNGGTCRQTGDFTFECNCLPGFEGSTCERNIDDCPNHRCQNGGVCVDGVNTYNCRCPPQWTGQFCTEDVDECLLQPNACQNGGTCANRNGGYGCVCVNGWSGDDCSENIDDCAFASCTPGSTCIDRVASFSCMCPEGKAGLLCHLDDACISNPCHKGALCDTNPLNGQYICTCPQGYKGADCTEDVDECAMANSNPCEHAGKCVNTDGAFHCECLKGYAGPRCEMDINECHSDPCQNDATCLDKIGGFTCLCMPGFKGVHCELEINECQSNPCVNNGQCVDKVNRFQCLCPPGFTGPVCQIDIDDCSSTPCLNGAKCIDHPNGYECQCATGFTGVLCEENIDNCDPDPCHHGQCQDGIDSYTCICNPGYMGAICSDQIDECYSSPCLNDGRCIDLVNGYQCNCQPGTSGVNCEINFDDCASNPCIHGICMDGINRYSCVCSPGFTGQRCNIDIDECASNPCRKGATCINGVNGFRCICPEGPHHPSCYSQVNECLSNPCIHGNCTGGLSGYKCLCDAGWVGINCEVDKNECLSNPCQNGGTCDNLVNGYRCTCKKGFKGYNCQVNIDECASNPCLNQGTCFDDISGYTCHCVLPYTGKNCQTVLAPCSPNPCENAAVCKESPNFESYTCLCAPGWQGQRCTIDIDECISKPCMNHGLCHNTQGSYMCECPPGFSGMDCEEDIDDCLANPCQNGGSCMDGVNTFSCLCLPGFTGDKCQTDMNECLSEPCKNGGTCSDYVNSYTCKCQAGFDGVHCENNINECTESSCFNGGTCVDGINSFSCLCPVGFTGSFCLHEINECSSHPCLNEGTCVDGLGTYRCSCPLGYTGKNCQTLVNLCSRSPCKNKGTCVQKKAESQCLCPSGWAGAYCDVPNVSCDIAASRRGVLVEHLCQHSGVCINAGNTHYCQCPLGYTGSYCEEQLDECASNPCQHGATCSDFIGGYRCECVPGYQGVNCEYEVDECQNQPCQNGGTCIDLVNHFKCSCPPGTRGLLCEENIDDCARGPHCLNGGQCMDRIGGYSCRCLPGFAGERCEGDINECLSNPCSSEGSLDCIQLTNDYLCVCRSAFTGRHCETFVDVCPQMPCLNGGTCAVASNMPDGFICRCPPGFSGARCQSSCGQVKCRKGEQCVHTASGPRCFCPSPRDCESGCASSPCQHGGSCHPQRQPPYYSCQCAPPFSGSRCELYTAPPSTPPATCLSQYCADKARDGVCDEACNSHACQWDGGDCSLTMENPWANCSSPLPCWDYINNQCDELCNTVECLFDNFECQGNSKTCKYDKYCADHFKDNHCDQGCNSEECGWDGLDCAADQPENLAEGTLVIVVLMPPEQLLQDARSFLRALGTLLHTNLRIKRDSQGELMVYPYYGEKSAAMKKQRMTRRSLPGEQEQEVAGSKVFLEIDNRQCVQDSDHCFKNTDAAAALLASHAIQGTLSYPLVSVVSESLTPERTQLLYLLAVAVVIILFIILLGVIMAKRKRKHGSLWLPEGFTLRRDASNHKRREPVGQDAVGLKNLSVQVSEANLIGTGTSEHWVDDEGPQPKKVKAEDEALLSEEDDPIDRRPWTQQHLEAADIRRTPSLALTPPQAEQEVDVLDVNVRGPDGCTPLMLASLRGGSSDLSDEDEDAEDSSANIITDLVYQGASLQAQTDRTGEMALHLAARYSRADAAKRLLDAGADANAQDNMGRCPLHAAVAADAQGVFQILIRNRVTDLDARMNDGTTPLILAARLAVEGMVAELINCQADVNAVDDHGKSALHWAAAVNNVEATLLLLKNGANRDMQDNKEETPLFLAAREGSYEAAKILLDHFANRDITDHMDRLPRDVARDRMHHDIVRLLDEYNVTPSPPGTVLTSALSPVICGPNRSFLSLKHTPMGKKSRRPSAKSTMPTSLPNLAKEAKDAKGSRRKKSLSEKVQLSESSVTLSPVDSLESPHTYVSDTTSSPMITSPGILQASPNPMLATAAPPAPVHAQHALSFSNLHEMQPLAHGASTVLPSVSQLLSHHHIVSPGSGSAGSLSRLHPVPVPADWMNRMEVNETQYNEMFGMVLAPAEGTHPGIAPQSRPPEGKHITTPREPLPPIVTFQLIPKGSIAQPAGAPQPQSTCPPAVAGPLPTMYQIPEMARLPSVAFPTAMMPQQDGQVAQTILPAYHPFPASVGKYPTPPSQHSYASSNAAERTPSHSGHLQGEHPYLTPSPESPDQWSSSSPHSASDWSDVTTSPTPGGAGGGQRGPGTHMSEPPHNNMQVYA
The target in experiment [6] is Pro-neuregulin-1, membrane-bound isoform (Homo sapiens) (UniProt Q02297). Kind of experiment: small molecules binding neuregulin-1 protein – biochemical, small-molecule microarray, fluorescence 635/667, psychiatric disease protein project, primary screen (AID 1075).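 Further: score combines 667 nm spot fluorescence with signal to noise.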 The settings on record: NRG1 binding, 635 nm fluorescence, higher = more signal.
Chain of Pro-neuregulin-1, membrane-bound isoform (Homo sapiens) (Q02297 whole entry, looked up, the tested form may be a part, canonical isoform): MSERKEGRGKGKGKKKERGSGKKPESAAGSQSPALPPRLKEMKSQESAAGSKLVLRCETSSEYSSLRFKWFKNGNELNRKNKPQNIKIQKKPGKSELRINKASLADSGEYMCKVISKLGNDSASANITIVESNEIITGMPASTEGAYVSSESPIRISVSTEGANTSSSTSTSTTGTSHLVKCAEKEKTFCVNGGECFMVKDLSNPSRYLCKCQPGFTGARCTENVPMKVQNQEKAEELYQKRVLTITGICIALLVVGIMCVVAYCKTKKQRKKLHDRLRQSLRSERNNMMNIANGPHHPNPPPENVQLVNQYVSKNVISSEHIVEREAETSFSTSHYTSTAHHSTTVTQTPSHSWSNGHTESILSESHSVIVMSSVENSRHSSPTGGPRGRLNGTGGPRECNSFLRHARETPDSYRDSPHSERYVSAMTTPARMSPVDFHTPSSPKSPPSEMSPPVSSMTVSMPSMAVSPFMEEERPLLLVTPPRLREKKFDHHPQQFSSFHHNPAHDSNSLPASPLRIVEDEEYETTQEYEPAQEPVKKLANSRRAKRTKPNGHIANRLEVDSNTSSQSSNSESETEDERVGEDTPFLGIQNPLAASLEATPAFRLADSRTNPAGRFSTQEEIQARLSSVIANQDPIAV
The subject of experiment [7] is Neuregulin-1 EGF-like domain. Kind of experiment: small molecules binding NRG1 EGF domain – biochemical, small-molecule microarray, 635 nm fluorescence, primary screen (AID 1081).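 Further: binding of the protein to compounds printed on small-molecule microarray slides.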 The settings on record: higher = more signal.
Experiment [8] in a line: FRG1 expression reporter modulators in myotubes – cell-based, C2C12 myotubes, firefly/Renilla luciferase, luminescence, FRG1 inhibition for FSHD, primary screen (AID 1084). The settings on record: FRG1 promoter luciferase, higher = more signal, called active from +8 up or from −8 down.
The nature of experiment [9]: small molecules captured by biotinylated probe aFST – biochemical, small-molecule microarray, fluorescence 635/667, stem cell growth factor project, primary screen (AID 1086).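 Further: score merges 667 nm fluorescence with signal-to-noise of each printed compound spot.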 The settings on record: higher = more signal.
Experiment [10] in a line: binders of probe aHhip on microarray, primary screen, stem cell growth factor project, biochemical, small-molecule microarray, fluorescence 635/667 (AID 1087).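 Further: score merges spot fluorescence at 667nm with spot signal to noise ratio.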 The settings on record: higher = more signal.

The structures appear in SMILES notation. The source made the active and inactive calls.

In the case of `COCCCNC(=O)[C@]1(Cc2ccccc2N=[N+]=[N-])N=C(c2ccc(OCCCO)cc2)O[C@@H]1c1ccccc1`, the composite z-score came to 0.522 in experiment [1]; 1 in experiment [2]; 0.286 in experiment [3]; 0.232 in experiment [4]; 1.4 in experiment [5]; 1.73 in experiment [6]. Further, the composite z-score in [7] turned out to be 1.27; in experiment [9], 1.14; in experiment [10], 0.547. The z-score in [8] was -2.74 (inactive).
On to `CC(C)(C)OC(=O)CC[C@@]1(C(N)=O)N=C(c2ccc(OCCCO)cc2)O[C@@H]1c1ccccc1CN=[N+]=[N-]`, for which the composite z-score in experiment [1] is 0.389; in experiment [2], 0.87; in experiment [3], 0.153; in experiment [4], 0.712; in experiment [5], 1.57; in [6] it was 1.28. Besides, the composite z-score worked out at 1.44 in [7], 1.47 in [9] and 0.452 in experiment [10]. Besides, the z-score in [8] was 4.09 (inactive).
As for `O=C1N(Cc2ccccc2)c2ccccc2C[C@@]12N=C(c1ccc(OCCCO)cc1)O[C@H]2c1ccccc1`, the composite z-score was -0.0448 in experiment [1]; 0.0182 in experiment [2]; -0.0129 in experiment [3]; 0.311 in experiment [4]; 0.18 in [5]; 0.909 in experiment [6]. Also, the composite z-score in [7] is 1.14; in experiment [9], -0.238; in [10], -0.0925. For the same compound, in experiment [8], the z-score was -2.64 (inactive).
Take `CC(C)[Si]1(C(C)C)OCc2cc(-c3ccc(-c4ccc(Cl)c(Cl)c4)o3)nc(-c3ccc(Oc4ccccc4)cc3)c21`: the composite z-score in [1] was 0.639; in experiment [2], -1.11; in experiment [3], -0.207; in experiment [4], -0.738; in experiment [5], -1.78; in [6] it was -0.762. Moreover, the results for the composite z-score in experiment [7], in experiment [9] and in experiment [10] were -0.6, -0.857 and -0.306, respectively. Further, the z-score in [8] was 1.52 (inactive).
For `C=CC[C@]12N=C(c3ccc(OCCCO)cc3)O[C@H]1c1ccccc1N(CCC)C2=O`, the composite z-score in experiment [1] worked out at 1.08; in [2], 1.02; in experiment [3] it was 0.239; in experiment [4], 0.367; in experiment [5], 0.481; in experiment [6], 1.56. Besides, the composite z-score in experiment [7] is 1.35; in experiment [9], 2; in experiment [10], -0.0961. Further, the z-score in experiment [8] was 0.43 (inactive).
As to `COCCOC(=O)N1C(=O)[C@@]2(c3cc(C#CCC(C(=O)OC)C(=O)OC)ccc31)[C@H](C(N)=O)[C@H]1C(=O)O[C@H](c3ccccc3)[C@H](c3ccccc3)N1[C@@H]2c1ccccc1OCCO`, the composite z-score was -0.453 in experiment [1]; -0.413 in experiment [2]; -0.152 in experiment [3]; 0.47 in [4]; 0.937 in experiment [5]; 0.555 in experiment [6]. Moreover, the composite z-score in [7] was 1.19; in experiment [9] it was 0.6; in experiment [10], -0.0618. Besides, the z-score in [8] was -1.3 (inactive).
With `COC(=O)[C@@]1(Cc2ccccc2)[C@H]2c3cc(C(=O)N(C)C)n(Cc4ccc(Cl)c(C(F)(F)F)c4)c3C[C@H]2CN1C(=O)c1ccccc1`, the composite z-score was found to be 0.0539 in [1]; 0.277 in experiment [2]; 0.372 in experiment [3]; 1.09 in experiment [4]; 1.61 in experiment [5]; 1.35 in experiment [6]. For the same compound, the figures for the composite z-score in [7], in experiment [9] and in experiment [10] were 1.18, 1.51 and 0.26, respectively. Moreover, in [8], the z-score is -3.33 (inactive).
On to `CC(CO)N1C(=O)[C@@H]2[C@H]3C(=O)OCC=C[C@H]3OC23C=CCN(c2ccc4ccccc4c2)C(=O)[C@@H]13` (stereo not given in full), for which the composite z-score in experiment [1] was 0.865; in experiment [2] it was -1.47; in experiment [3], -0.149; in [4] it was -0.451; in experiment [5], -1.19; in [6], -1.2. Besides, the composite z-score is 0.632 in [7], -0.946 in experiment [9] and -0.0994 in [10]. The z-score in experiment [8] is 0.621 (inactive).
As to `C=CC[C@@]1(C(=O)NCCCOC)N=C(c2ccc(OCCCO)cc2)O[C@@H]1c1ccccc1CN=[N+]=[N-]`, the composite z-score in experiment [1] is 0.227; in [2], -0.448; in experiment [3], 0.106; in experiment [4] it was 0.744; in experiment [5], 1.43; in experiment [6] it was 1.79. For the same compound, the results for the composite z-score in experiment [7], in experiment [9] and in [10] were 1.03, 1.25 and -0.105, respectively. The z-score in experiment [8] is -1.97 (inactive).
As for `COc1ccc(CCNC(=O)[C@@H]2c3ccccc3C(=O)N(Cc3cc(F)cc(C(F)(F)F)c3)[C@H]2c2ccc(CO)cc2)cc1`, the composite z-score in experiment [1] was found to be 1.65; in experiment [2], 0.705; in experiment [3] it was 0.272; in experiment [4], 0.235; in experiment [5], 0.158; in [6], 1.17. Besides, the composite z-score is 0.975 in experiment [7], 2.49 in [9] and -0.251 in experiment [10]. The z-score in experiment [8] was -1.36 (inactive).
On to `[N-]=[N+]=NCc1ccccc1C[C@@]1(C(=O)NCCN2CCOCC2)N=C(c2ccc(OCCCO)cc2)O[C@@H]1c1ccccc1`, for which the composite z-score in [1] is -0.0252; in [2] it was -0.539; in experiment [3], -0.0514; in experiment [4] it was 0.246; in [5], 0.266; in experiment [6] it was 1.12. The composite z-score was 1.28 in [7], 0.804 in [9] and -0.0994 in [10]. Besides, in experiment [8], the z-score is -3.05 (inactive).
Take `C=C(CCCC)C(=O)CC[C@H](OC(=O)c1ccccc1-c1ccccc1C(=O)O)c1cccc(OCCO)c1`: the composite z-score in [1] is 0.0622; in [2] it was 0.375; in experiment [3], -0.133; in experiment [4], -0.416; in experiment [5] it was -1.37; in experiment [6], 1.29. Moreover, the composite z-score is 0.652 in experiment [7], -0.284 in [9] and -0.0994 in experiment [10]. The z-score in experiment [8] is -0.0278 (inactive).
`COc1ccc([Si](C)(C)[C@H]2[C@H](CC(=O)N3CCC[C@H]3CO)O[C@@]3(C(=O)N(C)c4c(Br)cc(C)cc43)[C@@H]2C)cc1`: the composite z-score in [1] turned out to be 0.536; in experiment [2], 1.88; in [3] it was 0.336; in experiment [4] it was 1.04; in experiment [5], 0.284; in [6] it was 2.51. Moreover, the composite z-score turned out to be 1.41 in [7], 1.12 in experiment [9] and 0.104 in experiment [10]. The z-score in experiment [8] is -1.39 (inactive).
